# An excerpt weighted towards active compounds, which were near 11% of everything screened.
# Pf growth 96h – inhibits malaria parasite growth, 96 h | P. falciparum luciferase reporter growth, 96 h | Potency, µM (titrated, usually from 28.7 µM), actives largely listed as inhibitors | 6.9% of 320,000 active | AID 504834
#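 Infected RBCs, 2% Hct / 0.05% parasitemia final; luciferase-reporter P. falciparum; cpd 96 h, 37 C, 5% CO2; luciferase detection reagent; luminescence.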
# Sm TGR block – blocks Schistosoma mansoni thioredoxin glutathione reductase | 3% of 360,000 active | purified TGR, DTNB reduction, TNB absorbance 405 nm | Potency, µM (series often up to 114 µM), hits mostly inhibitors | Q962Y6 | AID 485364; note: nearly all actives have a fitted effect of over 60% in size
#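 First, TGR (20 nM dispensed) and NADPH were mixed with compound. Second, a 15 min room-temperature incubation followed. Third, further NADPH and then DTNB were added to start the reaction. Finally, TNB absorbance was monitored kinetically.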
# NS1 function inh – blocks influenza NS1 protein function. 0.4% of 270,000 active. Potency, µM (top dose mostly 46.1 µM). AID 2326; calls by dose curve; note: actives are rising curves; nearly all actives have a fitted effect of over 50% in size
#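 Recovery from NS1-induced slow growth read by OD600 in budding yeast switched to galactose assay medium (pH 6.0, -URA) at 1:100 dilution. Compound 23 nl per well; the matching strain lacking NS1 serves as control.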
# AMA1 RON2 block – inhibitors of Plasmodium falciparum AMA1-RON2 interaction; AlphaScreen AMA1-biotinylated RON2 peptide binding; Potency, µM (highest dose often 58.2 µM), actives largely listed as inhibitors; 0.2% of 360,000 active; AID 720542; note: nearly all actives have a fitted effect of over 45% in size
#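 AMA1 (3D7) with his tag at 25 nM final met compounds first, then biotinylated RON2 peptide at 25 nM; detection used donor plus acceptor beads, 10 µg/mL apiece, read by AlphaScreen after 30 min at room temperature.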
# Pf growth 48h – inhibits P. falciparum growth in the first generation, 48 h | 5.9% of 310,000 active | Potency, µM (doses to about 28.7 µM), actives largely listed as inhibitors | P. falciparum luciferase growth in erythrocytes, 48 h
#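 Luciferase-expressing parasites in RBCs, 2% Hct / 0.1% parasitemia final; RPMI 1640 + 0.5% Albumax; 37 C, 5% CO2, one generation; luminescence read-out, lower signal = inhibition.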
# A number is an active result; 0 = inactive; ? = inconclusive; - = no result given; [ ] = another dose, or the depositor's remark. Unless noted, calls come from the whole dose curve; as a rule, active = well fitted curve in the direction sought with a large enough effect; inconclusive = small, poorly fitted or top-dose-only effect, or another doubt; inactive = no such curve, though single readings can be large; an effect the other way counts as inactive or inconclusive.
SMILES,Pf growth 96h,Sm TGR block,NS1 function inh,AMA1 RON2 block,Pf growth 48h
O=C(Nc1nc2ccccc2s1)c1cccc(S(=O)(=O)N2CCc3ccccc32)c1,?,0,0,0,?
CC(=O)C1=C(c2ccccc2)NC(=O)NC1c1ccc(O)c(O)c1 (centres undefined),0,16µM,0,0,0
CCN(c1cccc(C)c1)S(=O)(=O)c1cc(Br)cc2c1N(C(C)=O)C(C)C2 (centres undefined),-,0,-,-,-
COC(=O)c1ccc(C(=O)OC)c(NC(=O)C2CCCO2)c1 (centres undefined),0,0,0,0,?
CNC(=O)CSc1cn(CC(=O)N(C(C)C)C(C)C)c2ccccc12,10µM,0,-,0,0
O=[N+]([O-])c1cc(C(F)(F)F)cc([N+](=O)[O-])c1NCCCNc1ccc([N+](=O)[O-])c2cccnc12,4.1µM,0,0,?,?
COc1ccccc1/C=N/N1C(=O)C(CC(=O)Nc2ccc([N+](=O)[O-])cc2OC)SC1=Nc1cccc(C)c1C (centres undefined),?,-,0,-,3.7µM
Cc1cccc2c1=NC(=O)/C(=C/c1c(O)[nH]c(=O)[nH]c1=O)C=2,?,35µM,0,0[2.32 µM],0
CCOC(=O)c1ccc(NC(=O)CC2C(=O)N(c3ccc(F)cc3)C(=O)N2CCC(C)C)cc1 (centres undefined),5.86µM,?,0,0,-
CCOC(=O)C1=C(COC(=O)/C=C/c2cccc(OC)c2OC)NC(=O)NC1C (centres undefined),0,0,0,0,0
O=C1NC(N2CCOCC2)=N/C1=C/c1ccc2c(c1)OCO2,0,0,-,0,0
COc1cc(/C=N/NC(=O)c2cc(O)cc(O)c2)ccc1OC(=O)c1ccccc1,?,0,0,?,0
Cc1nc(-c2ccc(F)cc2)sc1CCNC(=O)c1ccccc1C(F)(F)F,-,0,-,-,-
CCOC(=O)CCCCC(=O)c1[nH]c(=O)[nH]c1C[n+]1ccccc1,0,6.31µM,-,-,?
CN(CC(=O)Nc1ccc(F)cc1)C(=O)COc1ccccc1Cc1ccccc1,5.22µM,0,-,0,?
COc1ccccc1N1CCN(C(=O)c2ccc3[nH]c4c(c3c2)CCCC4)CC1,11.7µM,0,0,0,0
CNC(=S)N/N=C/c1c(C)c(C(=O)c2ccc(F)cc2)n2ccccc12,3.3µM,0,0,0,8.3µM
Cc1ccc(-c2nc(S(=O)(=O)c3ccc(C)cc3)c(SCC(N)=O)o2)cc1,0,0,0,0,0
COc1cccc(-c2c(C(=O)O)cc(O)c3ccc(OC)cc23)c1,-,-,-,0,-
COC(=O)C(=Cc1ccc(-c2ccsc2C(=O)OC)o1)C(=O)OC,0,0,0,0,0
COc1ccc(N(CC(=O)NCc2ccc(F)cc2)S(=O)(=O)c2c(C)noc2C)cc1,10µM,0,0,0,0
C=CCN(C(=O)C1=NN(C2CCS(=O)(=O)C2)C(=O)CC1)c1nc(-c2ccc([N+](=O)[O-])cc2)cs1 (centres undefined),0,0,0,0,0
O=C(Nc1nc(-c2ccc(Br)cc2)ns1)c1ccc(F)cc1,-,0,-,-,-
Nc1ccn([C@@H]2O[C@H](COC(=O)C34CC5CC(CC(C5)C3)C4)[C@@H](O)[C@@H]2O)c(=O)n1,-,-,0,-,-
Cc1ccc(NC(=O)c2ccc([N+](=O)[O-])o2)cc1S(=O)(=O)N1CCOCC1,9.28µM,14.1µM,-,0,9.28µM
SMILES,Pf growth 96h,Sm TGR block,NS1 function inh,AMA1 RON2 block,Pf growth 48h
CCOc1ccc(Nc2c3ccccc3nc3ccccc23)cc1,2.1µM,0,0,0,2.9µM
CC(C)CCNC(=O)c1c(CSc2ccccc2)noc1C(=O)NCc1ccccc1,13µM,0,0,0,?
Cn1c(/C=C/c2ccc(Cl)cc2Cl)c([N+](=O)[O-])c(=O)n(C)c1=O,0,0,0,0,4.7µM
CCOc1ccc(NS(=O)(=O)c2cc(OCC(N)=O)c(C)cc2Cl)cc1,3.7µM,0,0,0,1.47µM
COC(C/C=C/C(=O)COCc1ccccc1)OC,0,15.8µM,0,0,0
CCCNC(=O)C(Cc1cccc(C#N)c1)NC(=O)c1ccc(C#N)cc1 (centres undefined),0,0,-,0,0
COc1cc2[nH]c(=O)n(CCCCCC(=O)N3CCN(c4ccccc4)CC3)c(=O)c2cc1OC,0,0,0,0,7.4µM
CC(=O)c1c[nH]c2ccc(C)cc2c1=O,?,0,0,0,6.6µM
Cc1cc(C)cc(SCc2noc(C(=O)NCCCN3CCOCC3)c2C(=O)NCCCN2CCOCC2)c1,?,0,0,0,9.3µM
c1ccc(-n2cnc3cc(NCc4ccccn4)ccc32)cc1,?,0,0,?,0
Cc1ccc(-n2c(C)cc(/C=N/NC(=O)CC3(C)OCCO3)c2C)cc1,?,0,0,0,13µM
COc1cc(CNCCO)cc(Cl)c1OCc1ccc(Cl)cc1Cl,0,0,0,0,10µM
Cc1ccc(O)c(NC(=S)NC(=O)/C=C/c2ccco2)c1,0,-,0,0,0
O=C(c1ccc([N+](=O)[O-])o1)N1CCN(c2nc3ccc(F)cc3s2)CC1,1.2µM,0,-,0,2.3µM
Cc1cccc(NC(=S)N/N=C(\c2ccccc2)C(C)C)c1,0,0,0,0,?
C=C1N(C)c2cc([N+](=O)[O-])c(N)cc2C1(C)C,?,20µM,0,?,?
CCCNc1cc(C)c(C#N)c2nc3ccccc3n12,0,0,0,0,0
Cc1sc2nc(-c3cccs3)nc(N3CCCN(C)CC3)c2c1C,?,45µM,0,-,10µM
CCOc1ccc(C(=O)NC(=S)Nc2ccc(N3CCCCC3)cc2)cc1[N+](=O)[O-],?,0,0,0,0
CCOC(=O)C1=C(C)N=C2SC(C)C(=O)N2C1c1ccc(OC(C)=O)c(OC)c1 (centres undefined),0,50µM,0,0,?
Cc1ccc2c(=O)n3c(nc2c1)C(Cc1ccccc1)NC(=O)c1cc2ccccc2cc1-3 (centres undefined),-,-,-,0,-
Cc1ccc(CN2C(=O)C(O)(c3c(C)[nH]c4ccccc34)c3ccccc32)cc1 (centres undefined),-,0,-,-,-
Cc1cccc2cc(CN(Cc3ccco3)C(=O)Nc3cccc(C#N)c3)c(Cl)nc12,13.1µM,0,0,0,9.28µM
CC(=O)Nc1sc2c(c1C(c1ccc(F)cc1)N1CCOCC1)CCCC2 (centres undefined),1.17µM,?,0,0,-
Cc1ccc(C(=O)NCCn2cc(SCC(=O)Nc3nnc(C)s3)c3ccccc32)cc1,4.1µM,0,0,0,-

# Source: PubChem BioAssay
